Assay results as given in PubChem BioAssay AID720554 (ICCB-Longwood Screening Facility, Harvard Medical School, 2013).
About 45 (0.4%) of roughly 12,000 compounds were called active. No stated cut-off is given here; in the data, active means inhibition mostly above about 83% (no sharp cut-off); inactive means mostly below about 52%. The sample as a whole holds a higher share of actives than the screen did.

How the values were obtained:
[1] = BmaI1 acyl-homoserine lactone synthase inhibition – biochemical, fluorescence intensity, with counterscreen (AID 720554); details: BmaI1 enzyme assay, measured here: counterscreen fluorescence % control, concentration not given here
[2] = tested on: acyl-homoserine lactone synthase BmaI1 (Burkholderia mallei ATCC 23344); assay: as above; details: BmaI1 enzyme assay, stronger effect = higher value, concentration not given here

Compound | inhibition [1] [%] | inhibition [2]
S=c1[nH]cc2ccccn12 | 5.5 | 96.5% (active)
CC(C)(C)c1ccc(C(=O)NCCc2ccccn2)cc1 | 2 | 5.5% (inactive)
O=Nc1c(O)[nH]c2c(C(F)(F)F)cccc12 | 11 | 13% (inactive)
COc1ccc(N2CCN(C(=S)Cc3ccccc3)CC2)cc1 | 5 | 8.5% (inactive)
Cc1sc2c(c1C)C1=NS(=O)(=O)CCN1C=N2 | 10 | 88.5% (active)
CC(C)NC(=S)NNc1ncc(C(F)(F)F)cc1Cl | 8 | 89% (active)
Cc1cc(=O)[nH]c(NNC(=S)Nc2ccc(S(=O)(=O)N3CCOCC3)cc2)n1 | 10 | 72% (inactive)
CN1/C(=C\C=Nc2ccccc2N)C(C)(C)c2ccccc21 | -25 | -9% (inactive)
Cc1ccccc1N1C(=O)Cc2ccccc2C1=O | 2 | 16.5% (inactive)
NC(=S)Cc1nc2ccccc2[nH]1 | 27 | 98% (active)
CCn1c(CCC(=O)Nc2ccc(N3CCOCC3)cc2)nc2cc(S(=O)(=O)N(C)C)ccc21 | -2.5 | 21% (inactive)
CC(=O)Nc1cccc(C(=O)Nc2ccc(N3CCCCC3)cc2)c1 | 7 | 83.5% (active)
Oc1c(C(Nc2ccccn2)c2cccnc2)ccc2cccnc12 (stereo not drawn) | -15 | 14% (inactive)
CC1=C(C(=O)O)N2C(=O)[C@@H](NC(=O)[C@H](N)c3ccccc3)[C@H]2SC1 | 7.5 | -7% (inactive)
COc1ccc(COc2ncnc3ccccc23)cc1F | 1 | 19.5% (inactive)
COc1ccc(C(=O)Nc2nccs2)c(F)c1 | 6.5 | 9.5% (inactive)
CC(C)NC(=S)NNc1ccccc1C(F)(F)F | -31 | 14% (inactive)
Cc1ccc(-c2csc(NC(=O)C3(c4ccccc4)CC3)n2)s1 | 20 | 20% (inactive)
CCOC(=O)C(Sc1n[nH]c(N)n1)c1ccccc1 (stereo not drawn) | 13.5 | 15.5% (inactive)
N#Cc1c(N)sn(-c2ccccc2)c1=S | 11.5 | 102% (active)
c1coc(-c2nnc(-c3ccco3)nn2)c1 | 34 | 0% (inactive)
O=S1(=O)CCN2C=CSC2=N1 | 11.5 | 17% (inactive)
CCn1c(Cn2cc(S(=O)(=O)N3CCCC3)ccc2=O)nc2cc(S(=O)(=O)N(C)C)ccc21 | 1 | 8.5% (inactive)

Compound | inhibition [1] [%] | inhibition [2]
Cn1c(Cc2cccs2)nnc1SCC(=O)N1CCNC1=O | 2.5 | 15% (inactive)
COc1cccc(CC(=O)Nc2cccc(OC)c2)c1 | 2 | 8.5% (inactive)
Cc1cc(SCC(=O)O)n2c(nc3ccccc32)c1C#N | 1 | 20% (inactive)
CNC(=O)NC(=O)C(C)N1CCc2ccccc2C1 (stereo not drawn) | -2.5 | 2.5% (inactive)
FC(F)Oc1ccc(NC(=S)NNc2ccc(Cl)nn2)cc1 | 28 | 104% (active)
CC(C)(C)Cc1nc2ccccc2[nH]1 | 18 | 20.5% (inactive)
COc1ccccc1NC(=O)c1ccc(NC(=O)COC(=O)C2CCCO2)cc1 (stereo not drawn) | -4.5 | -1.5% (inactive)
O=C(Nc1ccc(N2CCCCCC2)cc1)c1ccncc1 | 26.5 | 62% (inactive)
CCCCN1C(=O)CC(C(=O)O)C1c1ccc(OC)cc1 (stereo not drawn) | 3 | -3.5% (inactive)
COc1ccccc1C(=O)CSc1cccc[n+]1[O-] | 10 | 57% (inactive)
Cc1sc2ncnc(N)c2c1C | 9.5 | 89.5% (active)
c1ccc(NNC2=NCCCCC2)nc1 | 4.5 | 85% (active)
CN1/C(=C2\C=NN(C)P2(=S)N2CCCC2)C(C)(C)c2ccccc21 (stereo not drawn) | 10 | 15% (inactive)
O=C(O)c1sc2sccc2c1Cl | -1.5 | 8.5% (inactive)
COC(=O)Cc1c(C(=O)OC)sc(N)c1C#N | 0.5 | 5.5% (inactive)
Oc1c(C(c2cccnc2)N2CCOCC2)ccc2cccnc12 (stereo not drawn) | 28.5 | 105% (active)
O=C(OC(c1ccccc1)c1ccccc1)c1ccncc1 | 14 | 14% (inactive)
Fc1ccccc1NC(=S)N/N=C/c1cn(-c2ccccc2)nc1-c1cc2ccccc2o1 | 2.5 | 6% (inactive)
O=C(CN1CCN(S(=O)(=O)Cc2ccccc2)CC1)Nc1ccc2[nH]c(=O)[nH]c2c1 | 15.5 | 35.5% (inactive)
S=c1[nH]c(-c2ccccc2)cn1/N=C/c1ccc2c(c1)OCCO2 | 41.5 | 94% (inactive)
O=S(=O)(c1ccc(N=C=S)cc1)N1CCOCC1 | -3 | 13% (inactive)
O=C(CN1C(=O)c2ccccc2S1(=O)=O)N1N=C(c2ccc(Cl)cc2)CC1c1ccco1 (stereo not drawn) | 10.5 | 15% (inactive)
COc1ccccc1/C=N/OCC(=O)NCc1ccc2c(c1)OCO2 | 3.5 | 16.5% (inactive)

Compound | inhibition [1] [%] | inhibition [2]
CCn1c(C)nc2cc(C#N)ccc21 | 6 | 8% (inactive)
Nc1ccc(S(=O)(=O)c2ccc(N)cc2)cc1 | 6 | -2.5% (inactive)
Cc1csc(=O)n1CN1CCN(C(=O)C2COc3ccccc3O2)CC1 (stereo not drawn) | 7.5 | 17.5% (inactive)
CC(=O)NCCc1ccc(-c2csc(N)n2)cc1 | 41 | 24% (inactive)
CN(CC(=O)Nc1ccc(Cl)cc1)C(=O)c1ccc(OC(F)F)cc1 | 17 | 13% (inactive)
Cc1ccc(Cl)cc1N1CCN(Cn2sc3ccccc3c2=O)CC1 | 8.5 | 77% (inactive)
CC(C)CNCC(=O)Nc1ccc(S(N)(=O)=O)cc1 | -1.5 | 6.5% (inactive)
O=C(CSc1ncc(C(F)(F)F)cc1Cl)N1CCN(S(=O)(=O)c2ccccc2)CC1 | -4 | 8.5% (inactive)
Cc1c(C(=O)O)sc2nc(CSc3nnc(-c4ccc(F)cc4)n3C)[nH]c(=O)c12 | 2.5 | 3% (inactive)
COc1ccc(NC(=O)COC(=O)C23CCC(=O)N2c2ccccc2S3)cc1 (stereo not drawn) | 5 | -0.5% (inactive)
COc1ccc2c(Cl)c(-c3nnc4n3CCC4)sc2c1 | -3.5 | 6.5% (inactive)
O=C1CCc2ccccc2N1 | -5 | -11% (inactive)
COC(=O)c1ccc(C(c2cc3c(cc2O)OCO3)N2CCN(c3ccccc3)CC2)cc1 (stereo not drawn) | 24 | 83% (active)
CCN(C(=O)Cn1ncc(Cl)c(Cl)c1=O)C1CCS(=O)(=O)C1 (stereo not drawn) | 6 | 12% (inactive)
Cn1cccc1C(=O)Nc1ccc2c(c1)nc1n2CCCCC1 | 27 | 18% (inactive)
CN(C)C(=O)CN1C(=O)c2ccccc2S1(=O)=O | -3 | 2% (inactive)
COc1cccc(NC(=O)/C=N/O)c1 | 19.5 | 37.5% (inactive)
COc1cccc(N=C2NNC(C)=C(C(=O)N(C)C)S2)c1 | 13.5 | 88.5% (active)
COc1ccc(Br)cc1CN(C)CN1C(=O)C2CC=CCC2C1=O (stereo not drawn) | 10.5 | 3.5% (inactive)
CN1/C(=C\C=N\NC(N)=S)C(C)(C)c2ccccc21 | 29 | 85% (active)
CC(=O)NCc1ccc(-c2csc(N)n2)o1 | 17.5 | 92.5% (active)
CCOC(=O)C1CCN(Cn2c(=S)oc3ccc(S(=O)(=O)CC)cc32)CC1 | -4 | 5% (inactive)
Nn1c(NNC(=O)c2ccccc2)nnc(-c2cccs2)c1=O | 11.5 | 92% (active)

Compound | inhibition [1] [%] | inhibition [2]
Cc1sc2ncnc(N3CCc4ccccc43)c2c1C | 6 | 8.5% (inactive)
O=C1NC(C(=O)O)Cc2ccccc21 (stereo not drawn) | 9 | 15% (inactive)
CC1(C)C(=O)Nc2ccccc2N1C(=O)CSc1ncnc2ccccc12 | 10.5 | 18.5% (inactive)
NS(=O)(=O)c1cc(C(=O)O)cs1 | -4.5 | 3% (inactive)
Cc1cc(C(=O)CSc2ccccn2)c(C)n1Cc1cccs1 | 12 | 16% (inactive)
CS(=O)(=O)CCC1NC(=O)NC1=O (stereo not drawn) | 2.5 | 10.5% (inactive)
COc1ccc2nc(NC(=O)c3ccco3)sc2c1 | 14.5 | 19% (inactive)
N#Cc1ccccc1NC(=O)CN1CCNC(=O)C1 | 5 | 6% (inactive)
NCCCOC1CCCCC1 | 11 | 16.5% (inactive)
COC(=O)COc1ccc2ccc(=O)oc2c1 | -9.5 | -8% (inactive)
NC(=O)c1ccc(-c2ccccc2)o1 | 40 | 20% (inactive)
CNC(=O)c1sc(CN2C(=O)c3ccccc3S2(=O)=O)nc1C | -7 | 91% (active)
c1ccc(CNC2=NCCCCC2)nc1 | -13 | -8.5% (inactive)
CN1/C(=C2\C=NN(C)P2(=O)Nc2ccccc2)C(C)(C)c2ccccc21 (stereo not drawn) | 5 | 14.5% (inactive)
Cc1cc(C(=O)Cn2cc(C(F)(F)F)ccc2=O)c(C)n1Cc1ccco1 | 1 | 3% (inactive)
CC(C)c1nc(C#N)c(NCc2cccnc2)o1 | 16.5 | 31% (inactive)
Cc1cc(C(=O)OCC(=O)c2ccc(NC(=O)CC(C)C)cc2)no1 | 14.5 | 13.5% (inactive)
O=C(COc1ccccc1C(=O)NCc1ccccc1)Nc1cccc2nsnc12 | 0 | 12% (inactive)
CC(OC(=O)c1ccc(NS(=O)(=O)c2cccs2)cc1)c1nc2scc(-c3cccs3)c2c(=O)[nH]1 (stereo not drawn) | 8.5 | 15.5% (inactive)
CC(C)Sc1nc2ccccc2n1CN1CCN(c2ccccn2)CC1 | 3 | 9% (inactive)
